# Only some compounds are listed: those with a hit (about 7.9% of all), similar ones and a draw of the others.
# Lassa entry inh: Lassa virus entry inhibition | Lassa virus pseudotype entry inhibition, cell reporter | Potency, µM (titrated, usually from 37.9 µM), inactives show at the top dose activity change, negative = inhibition, hits mostly inhibitors | 300,000 compounds, 1.2% hits | AID 540256; calls by dose curve; tested in HEK293 cells; also: potency is read from the fitted curve at half-maximal effect; nearly all actives have a fitted effect of over 50% in size
# HCV inhibitor: blocks hepatitis C virus; Huh7.5.1 HCVcc-Cre infection, luciferase reporter, 44 h; AID 651820; Potency, µM (highest dose often 41.8 µM), for the others: top-dose activity change, negative = inhibition, actives largely listed as inhibitors; 340,000 compounds, 3.4% hits; active = well fitted inhibition curve with a large enough effect; inconclusive = small, poorly fitted or top-dose-only effect, or another doubt; inactive = no such curve, though single readings can be large or run the other way; also: potency is read from the fitted curve at half-maximal effect
#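 Infectious HCV cell culture screen: compound-treated cells (1,000/well, pre-plated 4 h) are infected with HCVcc-Cre at roughly 0.5 moi and grown 44 h. Infection is quantified by luciferase signal after 15 min substrate incubation at room temperature.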
# Marburg entry inh: inhibitors of Marburg virus binding or cell entry; Potency, µM (highest dose often 37.8 µM), for the others: top-dose activity change, negative = inhibition, hits mostly inhibitors; 300,000 compounds, 1.8% hits; Marburg virus pseudotyped entry inhibition, cell reporter; calls by dose curve; tested in HEK293 cells; also: potency is read from the fitted curve at half-maximal effect
# HCMV inh: inhibitors of human cytomegalovirus | HFF cells, HCMV-luciferase reporter, 72 h; hits give low values | activity change, negative = inhibition, % at 57.5 µM | 410,000 compounds, 4.5% hits; in the data active = activity change below about -60%; inconclusive = no clear call, values can overlap the other calls; inactive = above about -39%
#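 Two-dose cell screen: HFF monolayers treated with compounds and infected with luciferase-expressing HCMV at 1 PFU/cell, 72 h at 37C, then lysed for luciferase measurement.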
# FMDV inh: foot and mouth disease virus antiviral activity; Potency, µM (top dose mostly 57.9 µM), for inactives: at the top dose activity change, negative = inhibition, actives largely listed as inhibitors; FMDV antiviral cell-based qHTS; 410,000 compounds, 1.2% hits; AID 1159524; calls by dose curve; tested in HEK293T cells; also: read-out not given here; potency is read from the fitted curve at half-maximal effect; nearly all actives have a fitted effect of over 45% in size
# * hit, by the source's call; ? = inconclusive; . = no result given; ! = not active in a repeat; [ ] = dose if it differs, or a comment. % is scaled to controls: 0 for no effect and ±100 for the full control effect.
SMILES,Lassa entry inh,HCV inhibitor,Marburg entry inh,HCMV inh,FMDV inh
CCC1CCCCN1S(=O)(=O)c1ccc(C(=O)N(CCCN(C)C)c2nc3cc4c(cc3s2)OCO4)cc1 (stereo unspecified),?,12.6µM*,?,-17.0,-13.7%
O=C(NNS(=O)(=O)c1ccc([N+](=O)[O-])cc1)C(=O)Nc1cccc(C(=O)O)c1,.,18.5%,.,56.5,-7.5%
CN1CCC(OC2c3ccccc3CCc3ccccc32)CC1,.,.,.,?,-24.3%
Oc1ccccc1O,?,?,2.51µM*!,-27.5,-9.3%
Cc1cc(C)nc(Nc2nc(C(N)Cc3ccc(C(F)(F)F)cc3)cs2)n1 (stereo unspecified),.,.,.,-16.0,0.0%
O=c1cc(CSc2ccc(Cl)cc2)nc(-c2ccccc2)[nH]1,21.9%,18.9%,5.9%[46.1 µM],-34.5,-26.2%
Nc1nc2ccccc2n1S(=O)(=O)c1ccccc1,.,.,.,-5.1,8.0%
C=CC[C@@H](CC(=O)N(CCO)Cc1ccccc1)C(=O)N[C@H](COC(=O)[C@@H](CC=C)CC(=O)OC(C)(C)C)C(C)(C)C,.,?,.,9.4,-22.4%
CCCCCCSc1cc(-c2nc3ccc(C)cn3c2NCc2ccccc2)ccc1OC,.,-15.6%[8.37 µM],.,54.2,39.8µM*!
O=C(CC(c1ccccc1)c1ccccc1O)NCc1ccccc1 (stereo unspecified),?,9.8%,?,29.2,12.2%
CCOC(=O)Cc1csc(NC(=O)CN2CCN(c3ccccc3)CC2)n1,.,-7.1%,.,27.1,-23.9%
Cc1ccc(/C(=C\CN2CCCC2)c2ccccn2)cc1,?,-10.6%,11.2µM*,24.3,-18.0%
N#Cc1nc(-c2ccccc2Cl)oc1NCC1CCCO1 (stereo unspecified),.,12.6µM*,.,25.7,-7.3%
CCCN(C(=O)c1ccc(OCC(C)C)cc1)c1c(N)n(Cc2ccccc2)c(=O)[nH]c1=O,-14.4%,?,1.6%,-4.3,2.2%
COc1ccc(C2C(=O)N(C3CCC(C)CC3)CC(=O)N2C2CCCCC2)cc1OC (stereo unspecified),-1.3%[46.1 µM],.,.,?,-21.2%
O=C(CN1C(=O)NC2(CCCC2)C1=O)Nc1cc(C(F)(F)F)ccc1N1CCCCC1,5.8%,-7.7%[8.37 µM],?,-10.8,-11.3%
COc1ccc(NC(=O)CCC(=O)Nc2nnc(CC(C)C)s2)cc1Cl,?,11.1%,13.1%[46.1 µM],-30.7,34.6%
CCOC(=O)C1=C(C)NC(=S)NC1c1ccc(-c2cccc(Cl)c2C)o1 (stereo unspecified),?,6.31µM*,?,-9.2,?
CCOC(=O)c1ccccc1NC(=O)c1c2c(nc3ccccc13)C(=O)N(C1CCCCC1)C2,6.4%[46.1 µM],.,.,-13.9,-13.2%
c1ccc(-c2cnnc3ccccc23)cc1,.,11.2µM*,.,-3.2,-25.9%
COC(=O)CC1=C(C(=O)OC)[C@H](c2ccc3c(c2Cl)OCO3)C(C#N)=C(N)O1,.,.,6.9%,.,.
COc1ccc(C2=Nn3c([n+](C)c4ccccc43)SC2)cc1,.,2.24µM*,.,-81.4*,?
Cc1ccc(-c2csc3nc4c5ccccc5c(NCCCN(C)C)nn4c(=O)c23)cc1,.,2.6%,.,-99.0*,-29.7%
O=C(C1CCN(S(=O)(=O)c2cccc3nsnc23)CC1)N1CCc2ccccc21,15.4%,?,-5.5%,-12.9,-27.5%
CN1CCN(C(=O)Cn2ncc3c4ccccc4n(Cc4ccc(F)cc4)c3c2=O)CC1,-4.3%[46.1 µM],.,-19.5%[46.1 µM],-15.0,-11.7%
SMILES,Lassa entry inh,HCV inhibitor,Marburg entry inh,HCMV inh,FMDV inh
COc1cc(NC(=O)C23CC4CC(C2)CC(n2cnc([N+](=O)[O-])n2)(C4)C3)cc(OC)c1,-11.1%,-6.7%,2.51µM*,-1.7,-14.8%
NS(=O)(=O)c1ccc(CCNc2nc3c(-c4cccc(F)c4)nnn3c3ccc(Cl)cc23)cc1,?,.,?,-101.6*,8.8%
CCC[C@H]1[C@@H](NC(=O)Nc2ccc(C(C)C)cc2)CC[C@@]23CCCN2C(=O)CCC[C@@H]13,.,.,.,9.7,.
O=C(CCc1nc2sc3c(c2c(=O)[nH]1)CCCC3)NCCOc1ccccc1,?,?,19.7%,-5.4,1.5%
Cc1ccc(-n2nc3c(=O)n(CC(=O)NC(C)CCc4ccccc4)nc(C)c3c2C)cc1 (stereo unspecified),.,2.24µM*,.,.,?
CN(C)CCCN(C(=O)c1ccc2ccccc2c1)c1nc2cc3c(cc2s1)OCO3,7.7%[46.1 µM],?,?,-62.2*,-9.0%
COc1ccc(-c2cc(C)no2)cc1S(=O)(=O)N(C)c1cccc(C)c1,.,?,.,-23.8,-7.0%
CCCCCCCCC(=O)NCc1ccc(O)c(OC)c1,.,-7.2%,-0.8%,-10.0,?
CC(=O)NCC(=O)NCC1Cc2cc(C)cc(-c3ccccn3)c2O1 (stereo unspecified),.,.,.,.,-5.1%
O=C(Cc1ccccc1)NC(=S)Nc1ccc(OC(F)F)cc1,29.6%[46.1 µM],30.5%,-2.4%[46.1 µM],2.8,22.5%
O=C(C1CC1)N1CCC(c2nc(-c3ccc(S(=O)(=O)N4CCCC4)cc3)no2)CC1,-22.3%,?,-21.7%,8.6,?
COc1ccc(OC)c(NC(=O)CSc2nc3ccccc3c(=O)n2CCC(=O)NC2CCCCC2)c1,?,.,.,1.8,-2.8%
CCC1(CC)C(=O)NC(=O)NC1=S,-4.6%,16.3%,6.5%,-19.8,-13.9%
c1coc(CNc2c3c(nc4ncnn24)CCCC3)c1,7.1%,-26.0%,-7.7%[46.1 µM],10.8,-22.0%
ClC(=C\c1ccccc1)/C=N/N1CCN(c2ccccn2)CC1,-28.6%,17.3%,-8.1%,-69.7*,11.8%
COC(=O)c1sc(NC(=O)c2ccc(Cn3cc(Cl)cn3)o2)c(C#N)c1C,-2.5%,-2.8%,?,-105.9*,?
CCOC(=O)C1=C(c2ccccc2)N=c2s/c(=C\c3cccc(O)c3)c(=O)n2C1c1cccs1 (stereo unspecified),16.4µM*,31.6µM*,?,-29.8,.
COCc1cc(N2CCOCC2)nc(-c2ccccc2)n1,9.2%,?,10µM*,10.1,-21.8%
Cc1ccc(NC2=CC(=O)C(=O)c3ccccc32)cc1,?,10µM*,?,-103.9*,-39.3%
O=C(CN(c1cccc(Br)c1)S(=O)(=O)c1ccccc1)N1CCc2ccccc2C1,-22.2%[46.1 µM],.,.,-5.9,11.9%
CC(C)=C1CCC(C)CC1=NNC(N)=S (stereo unspecified),?,?,-12.8%,-14.7,?
O=C(c1c[nH]c(C(=O)N2CCN(c3ccccc3F)CC2)c1)c1cccc(Cl)c1Cl,?,25.1µM*,?,-19.3,-29.9%
COc1ccc(O)c(-c2cc(-c3cccc(Br)c3)n[nH]2)c1,?,?,?,11.7,71.3%
COc1ccc(CNCCc2ccc(Cl)cc2)cc1OCc1ccccc1,?,?,?,.,-20.9%
COC(=O)c1ccc(COc2cccn3c(N(C)C(=O)CCC4CCCC4)c(C)nc23)cc1,.,.,.,-33.4,35.5µM*
SMILES,Lassa entry inh,HCV inhibitor,Marburg entry inh,HCMV inh,FMDV inh
CCc1nc(NC[C@H]2CCCO2)c(C#N)c2c1COC(C)(C)C2,.,.,4.8%[46.1 µM],.,.
CN(CC(=O)NCc1cccnc1)S(=O)(=O)c1ccc(F)cc1,17.4%[46.1 µM],23.7%,8.0%[46.1 µM],-20.0,-7.3%
Cc1cccc(Cn2c(SCc3ccc(C(=O)NC4CCCCC4)cc3)nc3cccnc32)c1,?,.,.,-83.5*,?
COc1cccc(/C=C2\SC(=S)N(CCCC(=O)Nc3cccc(C(=O)O)c3)C2=O)c1,.,.,.,.,6.7%
CN1c2ccccc2C2(C)CCCC3=Cc4cc([N+](=O)[O-])cc([N+](=O)[O-])c4OC312 (stereo unspecified),-6.3%,1.8%,?,-60.2*,?
O=C(C#Cc1ccccc1)Nc1ccccc1F,.,?,.,-96.1*,12.6%
